For 6 compounds, z-score and composite z-score results are on record in PubChem BioAssay.

A short description of experiment [1]: A549 cell viability effects, profiling panel, calcein-AM fluorescence, 48 h, basal (AID 1162). Also: test concentration not given here. The following applies: higher = more signal.
Experiment [2] is described as follows: adipocyte viability effects, profiling panel, cell-based, 3T3-L1 adipocytes, calcein-AM fluorescence, 48 h, basal (AID 1163). Also: test concentration not given here. The following applies: 3T3-L1 adipocytes viability, higher = more signal.
The nature of experiment [3]: HepG2 cell viability effects, profiling panel, calcein-AM fluorescence, 48 h, basal (AID 1164). Also: test concentration not given here. The following applies: higher = more signal.
Experiment [4] is described as follows: MM1S cell viability effects, profiling panel, calcein-AM fluorescence, 48 h, basal (AID 1165).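 Also: viability of MM1S multiple myeloma cells under basal unstimulated conditions; test concentration not given here.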 The following applies: higher = more signal.
A short description of experiment [5]: basal RPMI8226 viability, no added stimulus, profiling panel, cell-based, calcein-AM fluorescence, 48 h, PK04 Diversity Set (AID 1166).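 Also: cells grown under basal conditions without added stimulus; test concentration not given here.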 The settings on record: RPMI8226 myeloma viability, higher = more signal.
Experiment [6] in a line: basal HepG2 mitochondrial membrane potential changes, profiling panel, cell-based, JC-1 fluorescence, 24 h, 100 nL compound (AID 1167). Also: test concentration not given here. The following applies: higher = more signal.
Experiment [7] can be described thus: basal 3T3-L1 adipocyte mitochondrial potential changes, profiling panel, cell-based, JC-1 fluorescence, 3T3-L1 adipocytes, 24 h, 100 nL compound (AID 1168). Also: test concentration not given here. The settings on record: JC-1 mitochondrial fluorescence, higher = more signal, called active from +8 up or from −8 down.
Experiment [8] in a line: basal RPMI8226 mitochondrial membrane potential changes, profiling panel, cell-based, JC-1 fluorescence, 24 h, 100 nL compound (AID 1169). Also: test concentration not given here. The settings on record: RPMI8226 myeloma, JC-1 mitochondrial potential fluorescence, higher = more signal.
A short description of experiment [9]: basal MM1S mitochondrial membrane potential changes, profiling panel, cell-based, JC-1 fluorescence, 24 h, 100 nL compound (AID 1170). Also: test concentration not given here. The following applies: higher = more signal.
A short description of experiment [10]: A549 lung cancer cell viability effects, profiling panel, resazurin fluorescence, 24 h, PK04 Diversity Set (AID 1171). Also: test concentration not given here. The settings on record: higher = more signal, called active from +8 up or from −8 down.
The nature of experiment [11]: HepG2 liver cancer cell viability effects, profiling panel, resazurin fluorescence, 24 h, PK04 Diversity Set (AID 1172). Also: test concentration not given here. The settings on record: higher = more signal. Background: Alamar Blue is a resazurin reagent that responds to reducing activity.
Experiment [12] is described as follows: basal S. cerevisiae growth modulation, no modifier, primary screen, OD600, strain BY4716, 24 h, basal condition (AID 1173). The settings on record: OD600, 24 h, higher = more signal, called active from +8 up or from −8 down.
Experiment [13] in a line: MM1S myeloma cell viability, profiling panel, resazurin fluorescence, basal, 24 h, PK04 Diversity Set (AID 1174). Also: test concentration not given here. The settings on record: higher = more signal, called active from +8 up or from −8 down.
For experiment [14], the target named is Dihydroorotate dehydrogenase (quinone), mitochondrial (Plasmodium falciparum (isolate 3D7)) (UniProt Q08210). Nature of the experiment: PfDHODH enzyme inhibitors, primary screen, biochemical, C-terminal His tag, absorbance 600 nm (AID 1175).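 Also: recombinant parasite enzyme with a five histidine tag at its C terminus; test concentration not given here.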 The settings on record: DCIP absorbance 600 nm, higher = more signal, called active from +8 up or from −8 down.
Sequence of Dihydroorotate dehydrogenase (quinone), mitochondrial (Plasmodium falciparum (isolate 3D7)) (Q08210 whole entry, looked up): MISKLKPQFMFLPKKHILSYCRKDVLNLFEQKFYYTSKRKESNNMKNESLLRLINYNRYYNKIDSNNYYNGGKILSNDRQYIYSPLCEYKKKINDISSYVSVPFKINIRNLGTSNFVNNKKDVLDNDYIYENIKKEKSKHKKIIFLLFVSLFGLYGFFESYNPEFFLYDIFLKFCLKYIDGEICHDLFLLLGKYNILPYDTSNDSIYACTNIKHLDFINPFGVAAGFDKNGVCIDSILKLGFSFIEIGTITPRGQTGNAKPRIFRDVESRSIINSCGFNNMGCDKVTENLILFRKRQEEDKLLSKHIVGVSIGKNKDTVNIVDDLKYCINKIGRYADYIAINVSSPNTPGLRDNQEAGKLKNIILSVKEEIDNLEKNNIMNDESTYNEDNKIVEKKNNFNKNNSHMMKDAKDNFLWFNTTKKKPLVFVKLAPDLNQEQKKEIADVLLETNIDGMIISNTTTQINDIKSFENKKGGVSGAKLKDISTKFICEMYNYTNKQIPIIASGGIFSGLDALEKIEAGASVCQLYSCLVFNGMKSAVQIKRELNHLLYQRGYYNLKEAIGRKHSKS
Experiment [15] is described as follows: P. aeruginosa biofilm formation inhibitors, primary screen, strain PAO1, LB-PBS medium, absorbance 600 nm (AID 1176). Also: test concentration not given here. The following applies: P. aeruginosa PAO1 growth/biofilm, A600, 12 h; higher = more signal.
Experiment [16] in a line: S. cerevisiae RM11-1a growth modifiers, primary screen, strain RM11-1a, OD600, basal, 24 h (AID 1177).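 Also: cultures grown under basal conditions with no added stressor; test concentration not given here.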 The settings on record: OD600, 24 h, higher = more signal, called active from +8 up or from −8 down.
Experiment [17] can be described thus: E. coli acrAB mutant growth effects, primary screen, E. coli filamentation inducers, strain DRC39, OD650, 24 h (AID 1178).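 Also: growth measured as culture turbidity by optical density at 650 nm; test concentration not given here.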 The following applies: higher = more signal, called active from +8 up or from −8 down.
Experiment [18] is described as follows: E. coli acrAB mutant growth effects, primary screen, E. coli filamentation inducers, strain DRC39, OD650, 48 h (AID 1179).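 Also: screen aims at cell division blockers that make cells filament.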 The settings on record: E. coli DRC39 delta-acrAB growth, higher = more signal, called active from +8 up or from −8 down.
Experiment [19] can be described thus: RPMI8226 myeloma cell viability, profiling panel, resazurin fluorescence, basal, 24 h, PK04 Diversity Set (AID 1180).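 Also: RPMI8826 multiple myeloma cell line at 5000 cells per well; test concentration not given here.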 The following applies: higher = more signal.
The target of experiment [20] is E3 ubiquitin-protein ligase XIAP (Homo sapiens) (UniProt P98170). Put plainly: XIAP binders, primary screen, biophysical, small-molecule microarray, fluorescence 635 nm (AID 1181).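 Also: score merges 667 nm emission and signal to noise over triplicate slides.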 The following applies: small-molecule microarray binding, higher = more signal.
Sequence of E3 ubiquitin-protein ligase XIAP (Homo sapiens) (P98170 whole entry, looked up): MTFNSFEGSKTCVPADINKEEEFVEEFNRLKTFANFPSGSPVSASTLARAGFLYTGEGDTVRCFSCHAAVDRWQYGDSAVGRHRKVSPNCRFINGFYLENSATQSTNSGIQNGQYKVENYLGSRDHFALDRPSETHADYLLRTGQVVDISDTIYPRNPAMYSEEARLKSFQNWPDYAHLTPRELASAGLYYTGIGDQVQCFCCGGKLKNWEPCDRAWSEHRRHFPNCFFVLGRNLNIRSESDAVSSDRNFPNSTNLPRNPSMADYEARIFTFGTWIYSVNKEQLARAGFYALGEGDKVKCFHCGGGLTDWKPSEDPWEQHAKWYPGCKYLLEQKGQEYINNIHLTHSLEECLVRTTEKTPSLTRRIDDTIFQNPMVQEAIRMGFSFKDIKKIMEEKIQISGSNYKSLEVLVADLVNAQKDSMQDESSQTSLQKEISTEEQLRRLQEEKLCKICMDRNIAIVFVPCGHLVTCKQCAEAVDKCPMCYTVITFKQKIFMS

Where “and” joins values, the source holds several entries; their conditions need not be identical. Equal entries are not always repeated. Calls of active or inactive are those of the source. Unless noted, no rule for the calls is given here.

`C=CCN(CCCC)C(=O)C1N(CCOCCO)C(=O)C2C(C(=O)O)C3C=CC21O3` (stereo not given): the z-score in experiment [1] was -0.397 and -0.276; in experiment [2], 0.28 and -0.404; in experiment [3] it was -1.2 and -1.42; in experiment [4] it was 0.929 and 0.966; in experiment [5] it was -0.234 and 0.295; in experiment [6], -0.419 and -0.964. The z-score in experiment [7] was -0.309 (inactive) and -0.776 (inactive); in experiment [8] it was 0.563 and 0.0271; in [9] it was 0.0912 and -0.0623; in [10], -0.169 (inactive) and -0.593 (inactive); in [11] it was -0.171 and -0.143; in experiment [12] it was 0.492 (inactive) and 1.27 (inactive). In addition, the z-score is -0.451 (inactive) and -0.748 (inactive) in experiment [13]; 0.413 (inactive) and 0.261 (inactive) in experiment [15]; -0.119 (inactive) and 0.178 (inactive) in experiment [16]; 0.127 (inactive) and -0.229 (inactive) in experiment [17]; -0.11 (inactive) and -0.406 (inactive) in [18]; -0.472 and -0.68 in experiment [19]. Besides, the composite z-score in [14] is 0.457 (inactive) and 0.856 (inactive); in experiment [20], 0.0258 and -0.304.
Turning to `C=CCN(Cc1ccccc1)C(=O)C1N(C(C)(C)CO)C(=O)C2C(C(=O)O)C3C=CC21O3` (stereo not given), the z-score was -0.535 and -0.297 in [1]; -0.355 and 0.134 in experiment [2]; -1.11 and 0.0167 in [3]; 0.0296 and 1.03 in experiment [4]; 0.0867 and -0.103 in experiment [5]; -0.955 and -0.123 in experiment [6]. Moreover, the z-score in experiment [7] is 0.0762 (inactive) and -0.264 (inactive); in experiment [8] it was 0.248 and 0.652; in [9], -0.16 and -0.15; in experiment [10] it was -0.363 (inactive) and 0.344 (inactive); in [11], -0.767 and 0.937; in experiment [12], 0.424 (inactive) and -0.874 (inactive). In addition, the z-score in experiment [13] is -0.796 (inactive) and 0.0609 (inactive); in experiment [15] it was -0.112 (inactive) and -0.193 (inactive); in [16] it was -1.32 (inactive) and -0.417 (inactive); in [17] it was -0.0429 (inactive) and 0.296 (inactive); in experiment [18], -0.0639 (inactive) and 0.0039 (inactive); in experiment [19], -0.699 and 0.447. The composite z-score in experiment [14] was 1.25 (inactive) and 0.316 (inactive); in experiment [20] it was 0.0322 and -0.328.
Turning to `CN1C(=O)C2CC=C([C@H]3Oc4ccccc4S(=O)(=O)N4CCC[C@@H]34)CC2C1=O` (stereo not given in full), the z-score is -0.657 and 0.15 in experiment [1]; -0.109 and 0.323 in [2]; -0.926 and -0.369 in [3]; 0.49 and 0.288 in [4]; -0.177 and -0.215 in experiment [5]; -0.649 and 0.00971 in experiment [6]. Also, the z-score in [7] was 0.243 (inactive) and 0.347 (inactive); in experiment [8] it was 0.439 and 0.341; in [9], 0.123 and -0.0296; in experiment [10], 0.0976 (inactive) and -0.125 (inactive); in [11], -0.448 and 0.0011; in [12], 0.325 (inactive) and 0.478 (inactive). The z-score in experiment [13] is -0.391 (inactive) and -0.44 (inactive); in experiment [15], -0.0582 (inactive) and 0.0481 (inactive); in [16], 0.961 (inactive) and 1.32 (inactive); in [17] it was 0.563 (inactive) and 0.831 (inactive); in [18], 0.111 (inactive) and 0.0952 (inactive); in [19], -0.801 and -0.0821. The composite z-score was 0.341 (inactive) and -0.0294 (inactive) in [14]; -0.245 and -0.244 in experiment [20].
Regarding `CC(CO)N1C(=O)[C@@H]2C3C(=O)OCCC=C[C@H]3OC23C=CCN(c2ccc4ccccc4c2)C(=O)[C@@H]13` (stereo not given in full), the z-score in experiment [1] was -0.288 and -0.0156; in [2], 0.0371 and -0.217; in experiment [3], -0.463 and -0.565; in experiment [4], 0.0923 and 1.01; in experiment [5], -0.526 and -0.237; in [6] it was -0.0969 and -0.0971. For the same compound, the z-score in experiment [7] was -0.684 (inactive) and -1.28 (inactive); in experiment [8], -0.904 and 0.195; in experiment [9] it was 0.238 and 0.275; in [10], -0.124 (inactive) and 0.0409 (inactive); in experiment [11] it was -0.406 and 0.0336; in experiment [12] it was 0.425 (inactive) and -0.0343 (inactive). For the same compound, the z-score in experiment [13] is -0.832 (inactive) and -0.602 (inactive); in [15], -0.0837 (inactive) and -0.649 (inactive); in experiment [16], 1.44 (inactive) and -0.636 (inactive); in experiment [17], -0.881 (inactive) and -0.593 (inactive); in [18] it was -0.987 (inactive) and -0.714 (inactive); in experiment [19], -0.406 and -0.233. Besides, the composite z-score in experiment [14] is -5.1 (inactive) and -0.281 (inactive); in experiment [20], 0.172 and 0.232.
As for `O=C1[C@H]2[C@H]3[C@H](O)[C@H](O)CC(=NOCc4ccccc4)[C@H]3CC[C@H]2C(=O)N1Cc1ccccc1`, the z-score in experiment [1] is -0.85; in [2], 1.18; in [3], -0.977; in [4] it was -0.695; in experiment [5] it was -1.69; in experiment [6], 1.09. The z-score was -0.0708 (inactive) in experiment [7]; 0.00736 in experiment [8]; -1.48 in experiment [9]; 0.51 (inactive) in experiment [10]; 0.447 in experiment [11]; -2.68 (inactive) in [12]. The z-score in experiment [13] was 1.58 (inactive); in experiment [15], 0.106 (inactive); in [16] it was -2.13 (inactive); in experiment [17] it was 0.323 (inactive); in experiment [18], -0.777 (inactive); in [19], 0.719. In addition, the figures for the composite z-score in experiment [14] and in [20] were -2.59 (inactive) and -0.13, respectively.
With `COc1ccc(O[C@H]2C=C[C@@H](c3ccccc3)O[C@@H]2COC(=O)CCC(C)=NO[C@H](C)c2cn([C@H](CO)Cc3ccccc3)nn2)cc1`, the z-score in [1] was -0.748 and -0.352; in experiment [2], 0.498 and 0.0533; in [3] it was -1.06 and -0.619; in experiment [4], -0.764 and -2.3; in [5] it was -2.54 and -1.69; in experiment [6] it was -0.796 and -0.898. The z-score in experiment [7] is -2.62 (inactive) and -0.634 (inactive); in experiment [8] it was 0.0444 and -0.196; in experiment [9] it was -0.704 and 0.182; in [10] it was 0.385 (inactive) and 0.277 (inactive); in experiment [11], 0.327 and 0.346; in experiment [12], 0.496 (inactive) and 1.83 (inactive). For the same compound, the z-score was 0.149 (inactive) and -0.116 (inactive) in experiment [13]; -1.31 (inactive) and -0.491 (inactive) in [15]; 0.581 (inactive) and 1.67 (inactive) in experiment [16]; 0.521 (inactive) and 0.693 (inactive) in experiment [17]; -0.313 (inactive) and 0.596 (inactive) in [18]; 0.651 and 0.198 in [19]. Moreover, the composite z-score in experiment [14] is 0.899 (inactive) and -0.413 (inactive); in experiment [20], -0.252 and -0.188.
